PubChem BioAssay AID1445 (SRMLSC, 2008)
About 910 (0.41%) of roughly 220,000 compounds were called active. The list comes from a sample in which actives are over-represented; it also holds similar structures and randomly drawn compounds. Potency and affinity values are given separately. A number with no mark means an inactive call.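 Rule for the calls: active = primary inhibition above the hit cutoff, then over 50% inhibition at one or more dose response concentrations (cut at about 23% in these data, passing the limit was not always enough); inconclusive = conflicting primary data, or primary hits not chosen for dose response; inactive = low primary inhibition, or under 50% at every dose.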

Each compound was assayed against Aminopeptidase N (Plasmodium falciparum (isolate 3D7)) (UniProt O96935) (assay: P. falciparum M1AAP inhibitors, biochemical, fluorogenic H-Leu-NHMec substrate, 1536-well (AID 1445;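 note: plate controls were DMSO full reaction for no effect and no enzyme background for full effect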)). Conditions: recombinant M1AAP, H-Leu-NHMec fluorogenic kinetic assay; at 30 µM, stronger effect = higher value unless noted.
Aminopeptidase N (Plasmodium falciparum (isolate 3D7)), sequence (O96935 whole entry, looked up): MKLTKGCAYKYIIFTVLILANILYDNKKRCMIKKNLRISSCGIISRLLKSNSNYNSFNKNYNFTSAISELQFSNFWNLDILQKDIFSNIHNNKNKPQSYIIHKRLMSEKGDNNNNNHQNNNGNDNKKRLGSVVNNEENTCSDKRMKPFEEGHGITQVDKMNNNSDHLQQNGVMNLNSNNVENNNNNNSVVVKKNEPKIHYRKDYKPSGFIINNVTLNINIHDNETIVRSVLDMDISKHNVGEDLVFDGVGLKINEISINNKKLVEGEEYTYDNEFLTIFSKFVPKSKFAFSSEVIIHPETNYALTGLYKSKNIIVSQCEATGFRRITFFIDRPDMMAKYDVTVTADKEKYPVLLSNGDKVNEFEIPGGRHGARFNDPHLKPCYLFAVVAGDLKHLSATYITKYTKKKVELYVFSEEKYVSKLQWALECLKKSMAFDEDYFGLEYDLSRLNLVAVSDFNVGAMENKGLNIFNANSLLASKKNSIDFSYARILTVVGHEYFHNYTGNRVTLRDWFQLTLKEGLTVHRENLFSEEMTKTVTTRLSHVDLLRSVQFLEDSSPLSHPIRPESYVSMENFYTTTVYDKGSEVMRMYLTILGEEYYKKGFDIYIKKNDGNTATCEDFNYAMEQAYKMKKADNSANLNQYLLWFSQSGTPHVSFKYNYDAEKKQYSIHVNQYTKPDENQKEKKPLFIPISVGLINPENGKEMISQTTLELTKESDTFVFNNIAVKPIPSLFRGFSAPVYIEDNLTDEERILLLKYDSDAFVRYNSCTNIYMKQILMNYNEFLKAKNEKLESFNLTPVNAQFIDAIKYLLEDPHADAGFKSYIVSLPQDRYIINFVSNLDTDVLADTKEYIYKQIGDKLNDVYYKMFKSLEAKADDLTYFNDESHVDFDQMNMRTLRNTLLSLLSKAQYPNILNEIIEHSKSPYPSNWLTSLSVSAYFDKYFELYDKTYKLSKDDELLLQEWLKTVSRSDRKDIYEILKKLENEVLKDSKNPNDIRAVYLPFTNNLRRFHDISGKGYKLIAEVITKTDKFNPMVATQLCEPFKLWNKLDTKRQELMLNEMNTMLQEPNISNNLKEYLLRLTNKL
For `Cn1c(SCc2ccccc2)nc2ccsc2c1=O`, the inhibition was 2.71%.
For `COc1ccc(C2CC(c3ccc4ccccc4c3)=NN2C(=O)COC(=O)C2CCC(=O)N2)cc1` (stereo unspecified), the inhibition was 2.25%.
With `O=C(NC(Cc1c[nH]c2ccccc12)C(=O)O)c1ccco1` (stereo unspecified) the inhibition was 27.5% (active).
Compound `CCC(C)NC(=O)COC(=O)c1csc2c1CCCC2` (stereo unspecified) has an inhibition of 7.63%.
`O=C(CSc1ncn[nH]1)NN(c1ccccc1)c1ccccc1` was tested, and the inhibition was 0.8%.
In the case of `CC(=O)Nc1ccc(Nc2nc3ccccc3nc2NS(=O)(=O)c2ccccc2)cc1`, the inhibition is reported as 14.8%.
Work on `O=C(CNC(=O)c1ccncc1)N/N=C/c1cc(Br)ccc1OCc1ccccc1` yielded an inhibition of 5.07%.
`COc1cccc(-n2c(CN3CCN(Cc4ccccc4)CC3)nc3ccc([N+](=O)[O-])cc3c2=O)c1` was tested, and the inhibition was 4.64%.
`COc1ccc(NC(=O)C2CCN(S(C)(=O)=O)CC2)cc1Cl` gave an inhibition of 4.6%.
With `O=C(NCCCc1ccccc1)c1ccncc1` the inhibition was -1.01%.
`CCOC(=O)c1ccc(NC(=S)NCCCN2CCOCC2)cc1` gave an inhibition of -1.32%.
In the case of `CCOC(=O)c1c(-c2ccc(-c3ccccc3)cc2)csc1NC(=O)C1C2CCC(O2)C1C(=O)O` (stereo unspecified), the inhibition is reported as 3.79%.
With `COc1ccc(-n2c(Cc3cccn3C)nnc2SCC(=O)Nc2ccc(F)cc2)cc1` the inhibition was 12%.
`CCN(CC)S(=O)(=O)c1ccc(-c2nnc(SC)o2)cc1` was tested, and the inhibition was -2.39%.
`Cn1cnnc1SCC(=O)Nc1ccc2nc(SCc3ccccc3F)sc2c1` gave an inhibition of -0.14%.
Work on `O=C(Nc1ccc(OCC(F)(F)C(F)F)cc1)c1ccncc1` yielded an inhibition of 3.56%.
`Cc1ccc(Cn2c(SCCN3CCOCC3)nc3c2c(=O)n(C)c(=O)n3C)cc1` was tested, and the inhibition was 23.8% (active).
Compound `CCCCn1c(SCC(=O)Nc2nccs2)nc2ccccc2c1=O` has an inhibition of 1.43%.
In the case of `CCCc1nnc(NC(=O)CN2CCN(C)CC2)s1`, the inhibition is reported as 5.59%.
`Cc1cccc(N2CCN(Cc3cnc(Cl)s3)CC2C)c1` (stereo unspecified) was tested, and the inhibition was 3.39%.
Work on `O=C1Nc2ccccc2C1=Nc1ccc(S(=O)(=O)Nc2nccs2)cc1` yielded an inhibition of 9.76%.
With `CC(C)CC(NC(=O)OC(C)(C)C)C(=O)NCc1ccccc1` (stereo unspecified) the inhibition was -0.35%.
`N#CCCN(CCC#N)C(=O)c1ccc(Cl)cc1` gave an inhibition of 0.66%.
Compound `CCN(CC)S(=O)(=O)c1ccc2c(c1)nc(CCC(=O)OCC(=O)Nc1cc(Cl)cc(Cl)c1)n2C` has an inhibition of 0.35%.
With `O=C(Nc1cccc2cccnc12)c1ccc2c(c1)OCCO2` the inhibition was 3.45%.
With `CCOC(=O)N1CCN(c2c(N3CCN(c4cccc(C(F)(F)F)c4)CC3)c(=O)c2=O)CC1` the inhibition was 4.51%.
With `COc1cc2c(cc1OC)-c1cc(Nc3ccc4c(c3)OCCO4)nc(=O)n1CC2` the inhibition was 24.9% (active).
In the case of `O=C(O)C(CC1CCCCC1)N1CCS(=O)(=O)CC1` (stereo unspecified), the inhibition is reported as -6%.
For `CSc1cccc(NC(=S)N2CCC(N(C)C3CCCCCC3)CC2)c1`, the inhibition was 5.52%.
Work on `Cc1cc(C)cc(NC(=O)C(OC(=O)c2cccs2)c2ccccc2)c1` (stereo unspecified) yielded an inhibition of 3.45%.
`C=CCn1c(SCc2c(C(=O)OC)sc(N)c2C(=O)OC)nnc1-c1ccc(Br)cc1` gave an inhibition of 6.79%.
With `Cc1ccc(Cn2c(O)c(N=O)c3ccccc32)cc1` the inhibition was 4.37%.
Compound `O=C(NNC(=O)c1ccccc1Br)c1ccc(Cl)cc1` has an inhibition of -5.75%.
With `COc1cc(/C=C/C(=O)OCC(=O)NCc2cccs2)ccc1OC(F)F` the inhibition was 4.72%.
`Cc1ccc(S(=O)(=O)NCC(=O)N(CC(=O)NCC2CCCO2)C2CCCC2)cc1` (stereo unspecified) was tested, and the inhibition was 4.45%.
Compound `Cc1ccc(C)c2c1cc(C)c1nnc(SCC(=O)N3CCCc4ccccc43)n12` has an inhibition of 3.01%.
`Cc1ccc(S(=O)(=O)NC2=NCCC2)cc1` gave an inhibition of -0.29%.
`N#CC1=C(N)C2=CCCC[C@H]2[C@H](c2ccccc2)C1(C#N)C#N` showed an inhibition of 0.19%.
Work on `COc1ccc(C2CCCN2C(=S)Nc2ccccc2C)cc1OC` (stereo unspecified) yielded an inhibition of -1.92%.
Compound `COc1ccccc1/C=N/NC(=O)c1sc(C)nc1C` has an inhibition of 5.02%.
`O=C(COc1ccccc1/C=C1/NC(=O)NC1=O)Nc1ccccc1` showed an inhibition of 16.8%.
`O=c1cc(-c2ccccc2)c2cc(Cl)c(O)c(CN3CCOCC3)c2o1` gave an inhibition of 5.98%.
`O=C(Oc1ccccc1N1C(=O)C2CCCCC2C1=O)c1ccccc1F` (stereo unspecified) gave an inhibition of 4.73%.
`COC(=O)c1c(-c2ccc3ccccc3c2)csc1NC(=O)Cc1ccc(OC)c(OC)c1` was tested, and the inhibition was -5.43%.
`Cc1sc2nc3c(C(=O)N4CCCC4)cc(C(=O)c4ccccc4O)cn3c(=O)c2c1C` showed an inhibition of 17.2%.
`COc1ccc(/C=C\C(=O)NCC(=O)N/N=C/c2ccc(O)cc2O)cc1` showed an inhibition of 33.7%.
`CC1CCCCN1C(=O)COc1ccc2ccc(=O)oc2c1` (stereo unspecified) was tested, and the inhibition was -2.26%.
`COc1cccc(C(C(=O)NC2CCCC2)N(C(=O)c2ccco2)C2CC2)c1OC` (stereo unspecified) was tested, and the inhibition was 11%.
Compound `CCN1CCc2c(OCC(=O)N3CCCCC3)cccc2C1=O` has an inhibition of 1.05%.
`COC(=O)N1CCCc2cc(C)ccc21` showed an inhibition of -4.46%.
Compound `CCOc1ccc(CCNC(=O)Cc2nn[nH]n2)cc1OCC` has an inhibition of -2.11%.
`CN(C(=O)c1ccccc1)C1(C)CCS(=O)(=O)C1` (stereo unspecified) gave an inhibition of -2.77%.
Compound `CCC(C)c1ccc2oc(-c3ccc(NC(=O)Cn4cnc5c(=O)n(C)c(=O)n(C)c54)cc3)nc2c1` (stereo unspecified) has an inhibition of 17.4%.
With `O=C(Nc1ccccc1N1CCOCC1)c1cccnc1` the inhibition was -1.63%.
For `COc1ccc(C2c3[nH]c4ccccc4c3CCN2C(=O)c2ccc(=O)n(C)n2)c(F)c1` (stereo unspecified), the inhibition was -6.53%.
`Cc1ccc(OCC(=O)Nc2ccc(S(=O)(=O)Nc3ccccn3)cc2)cc1C` gave an inhibition of -0.21%.
Compound `O=C(O)C(CO)N=Cc1c(O)c2ccccc2oc1=O` (stereo unspecified) has an inhibition of 20.4%.
Compound `Cc1ccc(C2=NN(C(=O)CCC(=O)O)C(c3cccs3)C2)cc1` (stereo unspecified) has an inhibition of -2.92%.
In the case of `O=C(N/N=C/c1cccc([N+](=O)[O-])c1)C1COc2ccccc2O1` (stereo unspecified), the inhibition is reported as -7.31%.
`CCN(CC)c1ccc2c(C)c(CN3CCOCC3)c(=O)oc2c1` was tested, and the inhibition was 7.04%.
Compound `OCCC1CN(Cc2nc(-c3ccccc3)cs2)CCN1CCc1ccccc1` (stereo unspecified) has an inhibition of 7.68%.
`O=C(COc1ncnc2ccccc12)NCCc1ccccc1` was tested, and the inhibition was 1.63%.
In the case of `O=C1c2oc3ccc(F)cc3c(=O)c2C(c2cccc(O)c2)N1CCCN1CCOCC1` (stereo unspecified), the inhibition is reported as -3%.
`COCC(=O)N1CCN(c2cccc(C(F)(F)F)c2)CC1` gave an inhibition of -4.62%.
`O=[N+]([O-])c1ccccc1/C=N/N1CCN(c2ccc(Cl)cc2)CC1` showed an inhibition of 1.05%.
`COC(=O)c1cn(NC(=O)Cc2ccccc2OC)c(=O)c2ccccc12` was tested, and the inhibition was 3.77%.
Compound `CCN1CCN(C(c2cc3cc4c(cc3[nH]c2=O)OCO4)c2nnnn2C(C)(C)CC)CC1` (stereo unspecified) has an inhibition of 12.6%.
With `Cc1ccc(S(=O)(=O)c2c(C)nn(C(C)(C)C)c2OC(=O)c2ccco2)cc1` the inhibition was 27.3% (active).
`Cc1ccc(C(=O)Nc2ccc(Oc3ccc(C(=O)O)c(C(=O)O)c3)cc2)cc1C` showed an inhibition of 5.36%.
With `Cc1cc(NS(=O)(=O)c2ccc(NC(=O)CSc3nc4sc(C(=O)O)c(C)c4c(=O)[nH]3)cc2)no1` the inhibition was 16.3%.
Compound `COc1cc(S(=O)(=O)NCc2cccnc2)c(OC)cc1Br` has an inhibition of -4.04%.
In the case of `O=C(CSc1nc2c(c(=O)[nH]1)CCC2)Nc1cccc(Cl)c1`, the inhibition is reported as 1.88%.
In the case of `COc1ccc(N(CC(=O)Nc2ccccc2C(=O)NCc2ccco2)S(C)(=O)=O)cc1`, the inhibition is reported as 3.79%.
For `O=C(NN1C(=O)c2ccccc2NC1c1ccccn1)c1ccc([N+](=O)[O-])cc1` (stereo unspecified), the inhibition was 2.53%.
`Cc1ccc2c(c1)-c1c(cnn1CC(=O)NC(C)CCc1ccco1)CO2` (stereo unspecified) was tested, and the inhibition was 25.2% (active).
`NC(=O)N/N=C/c1ccccc1OC(=O)c1ccccc1Br` was tested, and the inhibition was 0.59%.
Work on `CC(NC(=O)COc1ccc(N(C)S(=O)(=O)c2ccccc2)cc1)c1ccccc1` (stereo unspecified) yielded an inhibition of 1.27%.
`O=C(NCc1ccc2c(c1)OCO2)C1CCCN(S(=O)(=O)c2cccc3cccnc23)C1` (stereo unspecified) showed an inhibition of 18.6%.
`COc1ccccc1CNC(=O)C(Cc1c[nH]c2ccccc12)NC(=O)OCc1ccccc1` (stereo unspecified) showed an inhibition of 2.3%.
`CCOC(=O)c1cc(-c2ccc(/C=N\n3cnnc3)o2)ccc1Cl` was tested, and the inhibition was 3.07%.
`Cc1ccc(C(=O)C(OC(=O)c2cnccn2)c2ccccc2)cc1` (stereo unspecified) was tested, and the inhibition was 1.17%.
`COc1ccc(-n2c(SCC(=O)NCc3ccco3)nnc2-c2c[nH]c3ccccc23)cc1` showed an inhibition of 3.42%.
With `CCC(C)N1C(=O)/C(=C/c2c(NCCCOC(C)C)nc3c(C)cccn3c2=O)SC1=S` (stereo unspecified) the inhibition was 10.2%.
For `CCC(=O)Nc1ccc(-n2nnnc2SCC(=O)NNC(=O)c2ccco2)cc1`, the inhibition was 4.76%.
With `Cc1ccc(OCC(=O)Nc2ccc(N3CCN(C(=O)c4ccc(C)cc4)CC3)cc2)cc1` the inhibition was -2.61%.
Work on `CCOC(=O)CSc1nnc(CNC(=O)c2cccs2)n1CCc1ccccc1` yielded an inhibition of -4.29%.
`COC(=O)n1c(=O)oc2ccccc21` gave an inhibition of 6.55%.
Work on `COC(=O)N/N=C/c1cc(OC)c(O)c([N+](=O)[O-])c1` yielded an inhibition of 14.3%.
Compound `O=C(CCN1CCOCC1)Nc1cccc(Br)c1` has an inhibition of -4.3%.
For `CCCOC(=O)c1c(-c2ccc(C)cc2C)csc1NC(=O)C1C2CCC(O2)C1C(=O)O` (stereo unspecified), the inhibition was -4.77%.
`COc1cc(/C=C/C(=O)NCCn2c(C)cc3ccccc32)cc(OC)c1OC` was tested, and the inhibition was 8.36%.
`CC(C)(C)N/C=C(\C#N)S(=O)(=O)c1ccc(Br)cc1` was tested, and the inhibition was -2.81%.
`NNC(=O)c1ccc2c(c1)S(=O)(=O)NNC2=O` gave an inhibition of 8%.
For `Cc1cc(O)c(C=Nc2cccc(Cl)c2)c(=O)o1`, the inhibition was 13.6%.
For `Cc1ccc(-c2csc3ncnc(NS(=O)(=O)c4ccc(Cl)cc4)c23)cc1`, the inhibition was -5.44%.
In the case of `CCCCN(C)Cc1c(O)ccc2c(-c3ccccc3)cc(=O)oc12`, the inhibition is reported as 3.86%.
Work on `O=C(N/N=C/c1ccccc1Cl)c1[nH]c2ccc(Br)cc2c1-c1ccccc1` yielded an inhibition of -5.79%.
In the case of `COc1ccc(F)cc1S(=O)(=O)Nc1ccc(C)cc1`, the inhibition is reported as -1.13%.
`Cn1ncc(Br)c1C(=O)Nc1ccc(Br)cn1` was tested, and the inhibition was -3.07%.
Work on `CN(C)C(=O)c1c([N+](=O)[O-])c(C(C)(C)C)nn1C` yielded an inhibition of 9.14%.
`CC1=Nn2c(nc(-c3ccccc3)c2-c2ccccc2)N(CC(N)=O)C(=O)C1` was tested, and the inhibition was -0.64%.
